Source: PubChem BioAssay (NCATS)
Values without a mark were called inactive. Records with an inconclusive call do not appear. A call without a number means that no potency is given here. Activity calls are given as the source filed them. The call rests on the fitted dose curve; in most records, active means well fitted curve in the direction sought with a large enough effect; inconclusive means small, poorly fitted or top-dose-only effect, or another doubt; inactive means no such curve, though single readings can be large; an effect the other way counts as inactive or inconclusive. Numbered stars: 1 amine (or outer) side, 2 acyl side, 3 side chain; on linkers, the order of the positions; unused ones are H or OH. Square brackets hold non-standard residues; d marks the D form. Peptide text beside a SMILES is read from it. ξ: configuration not given here. X4 = O=C(C1CC2(c3ccc(O)cc3)c3ccccc3NC2N1[*:1])[*:2]; ξW = NC(Cc1c[nH]c2ccccc12)C(=O)O; ξY = NC(Cc1ccc(O)cc1)C(=O)O

What was measured:
[1] = system: Zika virus NS2B-NS3 protease (linked construct); assay: Primary screen NINDS Rhodamine qHTS for Zika virus inhibitors (AID 1347160); further: nearly all actives have a fitted effect of over 55% in size; further: potency means the concentration at half of the fitted maximal effect
Outline: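 Rhodamine110-peptide cleavage (1.5 µM substrate) by 25 nM linked NS2B-NS3 enzyme at pH 8.0 (Tris, Tween 20), after 15 min RT preincubation with compounds; 15-min fluorescence change normalized to controls and Hill-fitted.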

[2] = OV-KATE Cancer Cell Toxicity qHTS against the NCATS CANVASS Library (AID 1347345); further: potency means the concentration at half of the fitted maximal effect
Outline: (§1)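 Following a 4 h pre-incubation of 1000 seeded cells, compounds were pinned in an 11-pnt dilution series and left for 72 h; viability then came from CellTiter-Glo.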

[3] = HPAF-II Cancer Cell Toxicity qHTS against the NCATS CANVASS Library (AID 1347346); further: nearly all actives have a fitted effect of over 55% in size; further: potency means the concentration at half of the fitted maximal effect
Outline: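 Cytotoxicity read-out was CellTiter-Glo luminescence after 72 h at 37 degrees C exposure of HPAF-II cells (1000/well) to compounds in an 11-point titration.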

[4] = UWB1.289 Cancer Cell Toxicity qHTS against the NCATS CANVASS Library (AID 1347347); further: nearly all actives have a fitted effect of over 60% in size; further: potency means the concentration at half of the fitted maximal effect
Outline: as §1

[5] = OV-SAHO Cancer Cell Toxicity qHTS against the NCATS CANVASS Library (AID 1347348); further: nearly all actives have a fitted effect of over 55% in size; further: potency means the concentration at half of the fitted maximal effect
Outline: as §1

[6] = U-118MG Cancer Cell Toxicity qHTS against the NCATS CANVASS Library (AID 1347351); further: potency means the concentration at half of the fitted maximal effect
Outline: as §1

[7] = COV-362 Cancer Cell Toxicity qHTS against the NCATS CANVASS Library (AID 1347352); further: potency means the concentration at half of the fitted maximal effect
Outline: (§2)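 Toxicity was measured as CellTiter-Glo luminescence after 72 h exposure to an 11-point compound series. Compound was added to 1000 cells/well 4 h after seeding.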

[8] = A2780 Cisplatin Sensitive Ovarian Cancer Cell Toxicity qHTS against the NCATS CANVASS Library (AID 1347353); further: nearly all actives have a fitted effect of over 60% in size; further: potency means the concentration at half of the fitted maximal effect
Outline: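 Cisplatin-sensitive A2780 ovarian cells (750/well) received compound in 11 concentrations, and were incubated 72 h at 37 °C. ATP content was measured by ATPLite luminescence; bortezomib served as control.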

[9] = UWB1.289-WTBRCA1 Cancer Cell Toxicity qHTS against the NCATS CANVASS Library (AID 1347354); further: potency means the concentration at half of the fitted maximal effect
Outline: as §2

[10] = HPAF-II 24hr Apoptosis Induction qHTS against the NCATS CANVASS Library (AID 1347356)
Outline: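 Caspase-Glo 3/7 luminescence, read after 15 min room-temperature development, measures apoptosis in HPAF-II cells treated 24 h at 37 degrees C with an 11-point concentration series; 500 cells/well; doxorubicin control.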

[11] = HEK293 24hr Apoptosis Induction qHTS against the NCATS CANVASS Library (AID 1347359)
Outline: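 HEK293 cells (500/well, DMEM + 10% FBS) were exposed to compounds in an 11-point series for 24 hours at 37 degrees C, then caspase-3/7 activity was read by Caspase-Glo DEVD luciferase luminescence after 15 min.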

[12] = HEK293 12hr Apoptosis Induction qHTS against the NCATS CANVASS Library (AID 1347361)
Outline: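 Luminescent caspase-3/7 signal, proportional to enzyme activity, was recorded from HEK293 cultures in DMEM + 10% FBS treated for 12 hours with titrated natural products (11 points). Doxorubicin (0.1nM - 4uM) served as control.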

[13] = system: NAD(P)H diaphorase (Clostridium kluyveri); assay: Diaphorse counterscreen qHTS: Assay Interference Panel against the NCATS CANVASS Library (AID 1347362)
Outline: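 Clostridium kluyveri diaphorase in PBS with 0.01% Tween-20 was preincubated 15 min at room temperature in the dark with compounds (11-point series). Resorufin fluorescence (ex 525/20, em 598/25) was read 5 min after adding resazurin/NADH.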

[14] = qHTS for ATAD5 Agonist screened against the NCATS CANVASS Library (AID 1347367);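 further: luciferase reporter driven by ATAD5 which rises upon DNA damage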
Outline: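 Genotoxicity was scored as increased ATAD5-luciferase luminescence in HEK293T after 16hr of exposure, with cell viability measured by fluorescence beforehand in the same well.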

[15] = MCF7 Cancer Cell Toxicity qHTS against the NCATS CANVASS Library (AID 1347369); further: potency means the concentration at half of the fitted maximal effect
Outline: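 This 72 hr qHTS scored MCF7 viability by CellTiterGlo luminescence, with 500 cells/well; bortezomib titration ran as control.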

[16] = J3T Cancer Cell Toxicity qHTS against the NCATS CANVASS Library (AID 1347371); further: potency means the concentration at half of the fitted maximal effect
Outline: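 Cytotoxicity read as CellTiterGlo ATP luminescence after 72 h incubation (37C, 5% CO2) of J3T canine glioma cells (500/well) with an 11-point compound series.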

[17] = qHTS for Hypoxia signaling pathway (HIF-1) agonists against the NCATS CANVASS Library (AID 1347375); further: potency means the concentration at half of the fitted maximal effect
Outline: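 Beta-lactamase reporter under HRE control in ME-180 cells; compounds (11-point qHTS series) added after 5 hrs plating, then 17 hrs at 37C. FRET substrate read after 2 hr; same-well CellTiter-Glo luminescence gave viability and normalization.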

[18] = qHTS for Inflammasome Signaling Inhibitors: IL-1-beta AlphaLISA screen against the NCATS CANVASS Library (AID 1347379);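 further: human THP-1 cells primed with LPS then triggered with ATP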
Outline: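 Secreted IL-1B from human THP-1 cells quantified by AlphaLISA 16 hr after compound addition (final up to 57.5 uM). A 1 hr compound pretreatment preceded inflammasome activation with 250 ng/mL LPS plus 1.25 mM ATP (final).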

[19] = Vero-766 cells viability qHTS against the NCATS CANVASS Library: Counterscreen for Zika virus inhibition assay (AID 1347394); further: nearly all actives have a fitted effect of over 60% in size; further: potency means the concentration at half of the fitted maximal effect
Outline: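 Counterscreen for toxicity: Vero 766 cells exposed 72 h to an 11-point compound series, viability by CellTiter-Glo.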

[20] = qHTS for inhibitors of Wild type Zika virus screened against the NCATS CANVASS Library (AID 1347396);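 further: ATP luminescence of surviving cells so rescue from viral cell killing; series mostly up to about 46 µM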
Outline: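 Luminescent CellTiter Glo read-out of virus-induced cytotoxicity, 72 h post-infection, in Vero 766 cells. Compounds were tested at 11 concentrations; uninfected, vehicle-treated wells defined 100% inhibition.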

Row | SMILES | Potency [1] | Potency [2] | Potency [3] | Potency [4] | Potency [5] | Potency [6] | Potency [7] | Potency [8] | Potency [9] | outcome [10] | Potency [11] | Potency [12] | Potency [13] | Potency [14] | Potency [15] | Potency [16] | Potency [17] | Potency [18] | Potency [19] | Potency [20]
1 | CC[C@H](C)[C@H](NC(=O)C(Cc1ccc(O)cc1)NC(=O)C(Cc1c[nH]c2ccccc12)NC(=O)[C@H](C)N)C(=O)N1C(C(=O)NC(Cc2ccc(O)cc2)C(=O)O)CC2(c3ccc(O)cc3)c3ccccc3NC12 (some centres undefined) (H-A[ξW][ξY]I[X4][ξY]-OH) | 9.84 µM (active) | inactive | inactive | inactive | inactive | inactive | inactive | inactive | inactive | inactive | inactive | inactive | inactive | inactive | inactive | inactive | inactive | inactive | inactive | inactive
2 | O=C(O)[C@@]12CO[C@@]3(O)C4CCN(CC[C@H]31)[C@H]4c1c2[nH]c2ccccc12 | inactive | inactive | inactive | inactive | inactive | inactive | inactive | inactive | inactive | inactive | inactive | inactive | inactive | inactive | inactive | inactive | inactive | inactive | inactive | inactive
3 | CN1CC[C@]2(c3cccc4c3N[C@@H]3N(C)CC[C@]43[C@@]34CCN(C)[C@@H]3Nc3c([C@]56CCN(C)[C@H]5Nc5ccccc56)cccc34)c3ccccc3N[C@H]12 | inactive | 8.38 µM (active) | 8.41 µM (active) | 4.72 µM (active) | 3.75 µM (active) | 6.68 µM (active) | 5.94 µM (active) | 9.35 µM (active) | 10.6 µM (active) | inactive | inactive | inactive | inactive | inactive | 2.34 µM (active) | 2.64 µM (active) | 9.41 µM (active) | 24.3 µM (active) | 20.9 µM (active) | –
4 | COc1cc(/C=C2/C(=O)N(c3ccc(O)cc3C(=O)O)[C@H](c3ccc(O)c(OC)c3)C2C(=O)Nc2ccc(O)cc2C(=O)O)ccc1O (some centres undefined) | 6.97 µM (active) | inactive | inactive | inactive | inactive | inactive | inactive | inactive | inactive | inactive | inactive | inactive | inactive | inactive | inactive | inactive | inactive | inactive | inactive | inactive
5 | COC1C(O)C(OC(N)=O)C(Oc2ccc3c(O)c(NC(=O)c4ccc(O)c(CC=C(C)C)c4)c(=O)oc3c2C)OC1(C)C (centres undefined) | 44 µM (active) | inactive | inactive | inactive | inactive | inactive | inactive | inactive | inactive | inactive | inactive | inactive | inactive | inactive | inactive | inactive | inactive | inactive | inactive | inactive
